Most compounds without a hit are left out; they make up all but 19% or so of the library.
HT1080NT lethal: qHTS for induction of synthetic lethality in tumor cells producing 2HG: qHTS for the HT-1080-NT fibrosarcoma cell line | HT-1080-NT fibrosarcoma viability, CellTiter-Glo ATP luminescence, 48 h | Potency, µM (highest dose often 46.1 µM), without a hit: at the highest dose activity, negative = less viability, hits mostly cytotoxic | 1.6% of 360,000 active;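 further: NT is the 2HG producing partner of a matched IDH1 knockdown line; 0% = DMSO-treated cells and -100% = media-only wells without cells; nearly all actives have a fitted effect of over 55% in size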
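750 cells/well, RPMI + 5% FBS; 2 h settle, compound pin-transfer, 48 h at 37 degrees C. CellTiter-Glo 10 min RT, luminescence. Normalized to DMSO and media-only wells.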
KB-V1 MDR tox: qHTS assay for MDR1-selective chemotherapeutics: Primary screen using the drug-selected MDR subline cells KB-V1. KB-V1 MDR cells viability, CellTiter-Glo, 72 h. Potency, µM (doses to about 46.1 µM), actives largely listed as cytotoxic. 3.4% of 400,000 active. AID 1347076, 2019; further: nearly all actives have a fitted effect of over 60% in size
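Luminescent ATP read-out (CellTiter-Glo, 10 min) measures survival of drug-selected KB-V1 MDR cells after 72 h, 37 degrees C compound exposure. Medium: phenol-red-free DMEM, 10% FBS. Values from fitted concentration-response curves.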
DT40 TDP1 no CPT: qHTS for Inhibitors of human tyrosyl-DNA phosphodiesterase 1 (TDP1): qHTS in cells in absence of CPT; 15% of 420,000 active; Potency, µM (doses to about 46.2 µM), without a hit: at the top dose activity change, negative = growth inhibition, actives largely listed as inhibitors; DT40 Tdp1-/- hTDP1 cells, no CPT, ATP luminescence, 48 h; AID 686978, 2013; further: nearly all actives have a fitted effect of over 55% in size
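Chicken DT40 Tdp1-/- cells complemented with human TDP1, screened without camptothecin (DMSO vehicle only), 400 cells/well. Compounds pin-transferred, cells incubated at 37 °C for at least 48 hr. Growth read as ATP-dependent luminescence (CellTiter-Glo, 30 min at RT).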
KB-3-1 tox: qHTS assay for MDR1-selective chemotherapeutics: Primary screen using the parental adenocarcinoma cell KB-3-1 | KB-3-1 viability, CellTiter-Glo ATP luminescence, 72 h | Potency, µM (series often up to 46.1 µM), usual class: cytotoxic | 1.4% of 400,000 active; further: nearly all actives have a fitted effect of over 60% in size
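Cytotoxicity in the drug-sensitive parental line KB-3-1 was scored as loss of CellTiter-Glo luminescence following 72 h incubation with compound. Values come from curve fitting of normalized concentration-response data.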
TDP1 cell CPT: qHTS for Inhibitors of human tyrosyl-DNA phosphodiesterase 1 (TDP1): qHTS in cells in presence of CPT; chicken DT40 Tdp1-/-;hTDP1 cells + 20 nM CPT, ATP luminescence, 48 h; Potency, µM (series often up to 46.2 µM), for inactives: at the top dose activity change, negative = growth inhibition, actives largely listed as inhibitors; 12% of 420,000 active; AID 686979, 2013; further: nearly all actives have a fitted effect of over 55% in size
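Chicken DT40 Tdp1-/- cells complemented with human TDP1, 400 cells/well, exposed to compounds plus 20 nM camptothecin for at least 48 h at 37 C; viability read as ATP content by CellTiter-Glo luminescence.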
HT1080 IDH1KD tx: qHTS for induction of synthetic lethality in tumor cells producing 2HG: qHTS for the HT-1080-IDH1KD cell line | Potency, µM (titrated, usually from 46.1 µM), for inactives: top-dose activity, negative = toxicity, most hits filed as cytotoxic | 2% of 360,000 active | AID 686971, 2013 | HT-1080 IDH1 knockdown viability, ATP luminescence, 48 h;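 further: 0% = DMSO wells and -100% = cell-free medium wells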
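HT-1080-IDH1KD cells (IDH1 knocked down), 750/well in RPMI with 5% FBS, treated with compound 48 h at 37 degrees C. Viability by CellTiter-Glo luminescence, normalised to DMSO and no-cell wells; concentration-response curves classed.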
* hit, by the source's call; i = inactive; ? = inconclusive; . = no result given. The call rests on the fitted dose curve; in most records, active means well fitted curve in the direction sought with a large enough effect; inconclusive means small, poorly fitted or top-dose-only effect, or another doubt; inactive means no such curve, though single readings can be large; an effect the other way counts as inactive or inconclusive. Unless noted, on the % scale 0 is the no-effect control and ±100 the full control effect; potency means the concentration at half of the fitted maximal effect.

SMILES	HT1080NT lethal	KB-V1 MDR tox	DT40 TDP1 no CPT	KB-3-1 tox	TDP1 cell CPT	HT1080 IDH1KD tx
CN1C(=O)/C(=C2\SC(N3CCCCCC3)=NC2=O)c2ccccc21	?	2.1µM*	?	?	?	8%
CCOC(=O)[C@@H]1[C@H]2COc3ccc(Br)cc3[C@H]2N2C(=O)N(c3ccc(Cl)cc3)C(=O)[C@]12C	-8%	i	9.2µM*	i	?	0%
O=c1c(-c2cc(-c3ccccc3)nc3c2COc2ccc(Cl)cc2-3)coc2ccccc12	.	?	-8%	i	1%	.
CC(=NNC(=S)Nc1cccc(Cl)c1)c1ccccn1	18µM*	?	0.021µM*	?	0.082µM*	?
CC(C)(C)OC(=O)N1CCC(C(=O)NCC2CCCO2)CC1 (stereo not given)	0%	i	-10%	i	5%	0%
COc1cccc2cc(C(=O)N(Cc3cccs3)Cc3cccs3)c(=O)oc12	.	i	?	i	-7%	.
Cc1ccc[n+](CC(=O)c2ccc(NC(=O)c3ccccc3)cc2)c1	1%	i	-78%	i	-82%	4%
COc1ccc(CN2CCC(C(=O)c3ccc(Cl)cc3)CC2)cc1	2%	i	16µM*	i	23µM*	-3%
COc1ccc(OC)c(S(=O)(=O)n2cnc3ccccc32)c1	-6%	23µM*	16µM*	?	?	-3%
COc1ccc(-c2ccc3ncnc(NCc4nc(C)cs4)c3c2)cc1OC	.	?	.	i	.	.
CCOCCCNC(=O)c1ccc(OC)c(OC2CCN(C(C)C)CC2)c1	-4%	i	8%	i	6%	-4%
CCN(CC)S(=O)(=O)c1cccc(C(=O)NC(C)C(c2cccs2)N2CCCC2)c1 (stereo not given)	10%	i	?	i	?	14%
Cc1ccc(C(=O)NC(=C(Cl)Cl)S(=O)(=O)c2ccccc2)cc1	?	16µM*	21µM*	i	?	?
Nc1ccc(-c2cc3ccccc3[nH]2)cc1	.	i	-27%	?	-1%	.
CSc1ccc(C(=O)NCC(c2ccco2)N(C)C)cc1[N+](=O)[O-] (stereo not given)	-2%	i	-17%	i	-1%	-1%
O=S(=O)(NC1c2cccc3cccc(c23)C1N1CCN(CCO)CC1)c1ccccc1 (stereo not given)	-29%	?	15µM*	?	?	?
CC(=O)Nc1ccc(S(=O)(=O)N(C)S(=O)(=O)c2ccc(F)cc2)cc1	6%	16µM*	0%	i	-5%	?
COc1ccc([N+](=O)[O-])cc1NC(=O)c1ccc(N2C(=O)CCC2=O)cc1	-5%	i	14%	i	-2%	1%
CCC(=O)Nc1nc(C)c(-c2csc(Nc3cccc(O)c3)n2)s1	?	?	3.7µM*	?	6.5µM*	0.46µM*
CC(=O)OC(C)(C)/C=C/C(=O)[C@](C)(O)C1[C@H](O)C[C@@]2(C)C3CC=C4C(C=C(O[C@@H]5O[C@H](CO)[C@@H](O)[C@H](O)[C@H]5O)C(=O)C4(C)C)[C@]3(C)C(=O)C[C@]12C (stereo not given in full)	?	?	1.8µM*	?	1.6µM*	23µM*
CCn1ccnc1CN(C)C(=O)C1CCC(=O)N(Cc2cccc(C(F)(F)F)c2)C1 (stereo not given)	0%	.	-1%	.	2%	-6%
